Source: PubChem BioAssay (EPA / NIEHS)
Inconclusive results are not listed. Activity calls are given as the source filed them. How the source made its calls: active means hit-call score of the fitted dose curve at least 0.9, where 1 is the maximum; inconclusive means response in the unintended direction; inactive means score below 0.9.

Assay: CCTE_Deisenroth_AIME_384WELL_CTox_Active: Cytotoxicity Assessment (CTOX) in CCTE's 384-well Estrogen Receptor Transactivation Assay with AIME metabolic competence (metabolism positive), Deisenroth Lab (AID 2284037);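 further: chemicals first conditioned 2 h by alginate-bound induced rat liver S9 before cells; activity means signal loss indicating cell death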
In short: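 Cytotoxicity in VM7Luc4E2 breast cells, 24 hour, measured as protease-substrate fluorescence loss, after 2-hour metabolic conditioning with induced rat hepatic S9 in alginate microspheres. Concentrations 0.002 - 200 uM, 10 points, bidirectional fitting.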

SMILES	outcome	AC50
CC(C)CC(C)CC(O)CC(C)C (stereo unspecified)	inactive	–
O=C1NC2NC(=O)NC2N1 (stereo unspecified)	inactive	–
CCCCCCC(C)(C)S	inactive	–
CCCCCCCCC=CCCCCCCCC1=NCCN1CCO	inactive	–
CCCCCCCCCCCCCCN(CCO)CCO	inactive	–
O=[N+]([O-])c1ccc(O)cc1C(F)(F)F	–	62.2 µM (active)
CCCCCCCCSCCO	inactive	–
O=C1OC(=O)c2c(Cl)c(Cl)c(Cl)c(Cl)c21	inactive	–
Nc1ccc(N)c2c1C(=O)c1ccccc1C2=O	–	52 µM (active)
CCCCC(CC)COC(=O)c1ccc(O)cc1 (stereo unspecified)	inactive	–
O=P(O)(O)O	inactive	–
COc1ccccc1N=Nc1c(S(=O)(=O)O)cc2cc(S(=O)(=O)O)cc(NC(C)=O)c2c1O	inactive	–
Oc1ccc2cc(SSc3ccc4cc(O)ccc4c3)ccc2c1	inactive	–
Clc1ccc(C(c2ccccc2Cl)C(Cl)Cl)cc1 (stereo unspecified)	–	100 µM (active)
Nc1ccc2cc(S(=O)(=O)O)cc(O)c2c1N=Nc1ccccc1C(F)(F)F	–	46.4 µM (active)
O=C(CC(=O)c1ccccc1)c1ccccc1	inactive	–
